Values joined by “and” are separate entries in the source; they are usually repeats but may differ in a detail not shown here. Identical values can stand only once. Inconclusive results are not listed. A structure can be active in one record and inactive in another. Active and inactive are the calls of the source. The calls were made as follows: active = hit-call score of the fitted dose curve at least 0.9, where 1 is the maximum; inconclusive = response in the unintended direction; inactive = score below 0.9.

This assay can be described thus: TOX21_p53_BLA_p2_viability: Viability Assessment in the Tox21 HCT-116 p53 Agonism Beta-lactamase Assay, Phase 2 (AID 2283591).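 Also: compound exposure lasted 16 h at 37 °C; actives lower the ATP signal meaning cytotoxicity.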 The source says:
TOX21_p53_BLA_p2 is a cell-based, single-readout assay that uses HCT116, a human intestinal cell line, […] in a 1536-well plate.TOX21_p53_BLA_p2_viability is an assay readout measuring cellular ATP content and detected with CellTiter-Glo Luciferase-coupled ATP quantitation.TOX21_p53_BLA_p2_viability used a type of viability reporter where loss-of-signal activity can be used to understand changes in the cell viability. Furthermore, this assay endpoint can be referred to as a secondary readout, because this assay has produced multiple assay endpoints where this one serves a viability function. To generalize the intended target to other relatable targets, this assay endpoint is annotated to the cell cycle intended target family, where the subfamily is cytotoxicity.
Thawing Method: Place 14 mL of pre-warmed thaw medium into a 15 mL of conical tub. Remove the vial of cells to be thawed from liquid nitrogen and thaw rapidly by placing at 37C in a water bath with gentle agitation for 1-2 minutes. Decontaminate the vial by wiping with 70% ethanol before opening in a biological safety cabinet. Transfer the vial contents drop-wise into 14 mL of thaw medium in a sterile 15-mL conical tub. Centrifuge cells at 900 rpm for 4 minutes and resuspend in thaw medium. Transfer contents to the T75 tissue culture flask containing Thaw Medium and place flask in a humidified 37C/5% CO2 incubator. Switch to growth medium at first passage.Propagation Method: Aspirate medium, rinse once in DPBS, add 0.25% Trypsin/EDTA and swirl to coat the cell evenly. Add an equal volume of Growth Medium to inactivate Trypsin after 2-3 minutes incubation at 37C. Centrifuge cells at 900 rpm for 4 minutes and resuspend in growth medium. Cell should be passage or fed at least twice a week.Assay Protocol: Harvest cells from culture in growth medium and resuspend in assay medium. 2.2 Dispense 4000 cells/5 uL/well into 1536-well black/clear bottom plates using a Multidrop dispenser. After the cells were incubated at 37C for 5 hours, 23 nL of compounds dissolved in DMSO were transferred to the assay plate by a PinTool resulting in a 217-fold dilution. Incubate the plates for 16 hours at 37C, 5% CO2. Add 1 uL of 6X LiveBLAzer FRET B/G (CCF4-AM) Substrate Mixture to each well using a BioRAPTR dispenser and incubate the plates at room temperature for 2 hours. Measure fluorescence intensity at 460 and 530 nm emission and 405 nm excitation by an Envision detector. Data is expressed as the ratio of 460nm/530nm emissions. Add 4 uL of Cell-titer Glo to each well using BioRAPTR and incubate the plates at room temperature for […]. For cell viability readout that measures cytotoxicity, 4 ul/well of CellTiter-Glo reagent was added into the assay plates using a Flying Reagent Dispenser. After 30 min incubation at room temperature, the luminescence intensity in the plates was measured using a ViewLux plate reader.
What is called AC50 is the midpoint of the concentration-response curve, whichever way the signal moves. `Cc1cc(Cc2cc(C)cc(C(C)(C)C)c2O)c(O)c(C(C)(C)C)c1`: the AC50 is 10.8 µM (active) and 10.5 µM (active).
As to `CCCCCCCCCCCCCCCC(=O)OC`, the outcome was inactive.
Still for that read-out and setting: the value for `CC(C)(C)c1ccc(CCC=O)cc1` was “inactive”.
Still for that read-out and setting: the result for `CC1=NN(c2ccccc2)C(=O)C1` reads “inactive”.
On to `C=CC(C)(CCC=C(C)C)OC(C)=O` (stereo unspecified), for which the outcome was inactive.
The same measure, in the same setting: the result for `c1cnc2c(c1)ccc1cccnc12` reads “inactive”.
As to `Oc1c(Cl)cc(Cl)cc1Sc1cc(Cl)cc(Cl)c1O`, the outcome was inactive; the half-maximal activity concentration (AC50) was 43.1 µM (active) and 23.4 µM (active) and 76.2 µM (active).
`Nc1cc(Cl)c(-c2cc(Cl)c(N)cc2Cl)cc1Cl`: the AC50 was 31.3 µM (active) and 40.9 µM (active).
Turning to `COCN(COC)c1nc(N(COC)COC)nc(N(COC)COC)n1`, the result was inactive.
Same read-out and setting: the result for `CC(C)C=O` reads “inactive”.
Turning to `CCCCc1oc2ccccc2c1C(=O)c1cc(I)c(OCCN(CC)CC)c(I)c1`, the compound was classed as inactive and the AC50 was 59.9 µM (active).
For `CCCCCCc1ccc(N)cc1`, the outcome was inactive.
Consider `NCCN`, for which the outcome was inactive.
On the same count and under the same terms, the result for `CC(C)(C)C1CCCCC1O` (stereo unspecified) reads “inactive”; that for `NNc1nc(-c2ccc([N+](=O)[O-])cc2)cs1`, “inactive”.
Regarding `CN(C)c1ccc(C(=C2C=CC(=[N+](C)C)C=C2)c2ccccc2)cc1`, the AC50 is 1.83 µM (active) and the compound was called inactive.
Consider `CC=O`, for which the AC50 was 46.2 µM (active).
Regarding `OCC1CCC(CO)CC1` (stereo unspecified), the compound was classed as inactive.
The same measure, in the same setting: the result for `Cc1cc(=O)oc2cc(O)ccc12` reads “inactive”; that for `CCCCCCCCC1CCC(=O)O1` (stereo unspecified), “inactive”.
Still for that read-out and setting: the result for `O=C(NO)c1ccccc1` reads “inactive”.
Take `CCCCCCCCCCCC[N+](C)(C)CCCCCCCCCCCC`: the AC50 was 23.5 µM (active).
Regarding `Cc1ccc(S(=O)(=O)O)cc1`, the compound was classed as inactive.
Still for that read-out and setting: the value for `Oc1ccc(Cc2ccccc2O)cc1` was “inactive”; that for `CCCCCC(C)OC(=O)COc1ccc(Cl)c2cccnc12` (stereo unspecified) was “inactive”.
On the same count and under the same terms, the result for `O=C(CCCN1CCC(O)(c2ccc(Cl)cc2)CC1)c1ccc(F)cc1` reads “inactive”; that for `NCc1cccc(CN)c1`, “inactive”; that for `CC(C)(O)C(=O)c1ccccc1`, “inactive”.
The same measure, in the same setting: the value for `O=C1OC2(c3ccccc31)c1cc(I)c(O)c(I)c1Oc1c2cc(I)c(O)c1I` was “inactive”.
For `CCCCCCCCCCCCCCCCCC[N+](C)(C)Cc1ccccc1`, the AC50 was 41.1 µM (active).
Consider `C[C@]12CC[C@@H]3c4ccc(O)cc4CC[C@H]3[C@@H]1CC[C@@H]2OC(=O)CCC1CCCC1`, for which the compound was classed as inactive.
As to `O=C1OC(=O)c2cc(-c3ccc4c(c3)C(=O)OC4=O)ccc21`, the outcome was inactive.
Same read-out and setting: the value for `O=C1c2ccccc2C(=O)c2c(O)c(O)cc(O)c21` was “inactive”.
On the same count and under the same terms, the value for `O=c1cc(-c2ccccc2)oc2ccc3ccccc3c12` was “inactive”.
Turning to `O=C(Nc1ccc(Cl)c(Cl)c1)c1cc(Cl)cc(Cl)c1O`, the AC50 is 0.558 µM (active).
Consider `CCOCCOCC`, for which the result was inactive.
As for `CC1=CC(=O)c2ccccc2C1=O`, the compound was classed as inactive and the concentration at half-maximal activity (AC50) is 51.1 µM (active).

The record behind these values is PubChem BioAssay (EPA / NIEHS).
